Experimental data published in PubChem BioAssay AID1159572 (Broad Institute, 2015).
Measured potencies and affinities stand elsewhere. Activity calls are given as the source filed them.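 The calls were made as follows: active = compounds whose fitted half-maximal growth inhibition concentration is at most twice their top tested dose; inconclusive = flat fit with 30 to 70% inhibition, or poor fit; inactive = the rest.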

Assay: Dd2 parasite growth inhibition in erythrocytes – SYBR Green, dry powder samples, set 4, dose response (AID 1159572)
Conditions: P. falciparum Dd2 in erythrocytes, 72 h; series mostly up to 19.5 µM

Q: For `COc1ccc2c3c([nH]c2c1)[C@H](CO)N(C(C)=O)CC31CCN(C(=O)Nc2c(C)noc2C)CC1`, which outcome is on record?
A: inactive
